The campaign covered roughly 52,000 compounds. About 4,300 (8.3%) were called active. The sample holds actives, similar compounds and a random draw of the others, so the mix is not that of the screen. No stated cut-off is given here; in the data, active means survival mostly below about 52% (no sharp cut-off); inactive means mostly above about 56%.
system: DeltatarO mutant; assay: S. aureus survival, RN4220 and DeltatarO strains – OD600, teichoic acid synthesis inhibitors, primary screen (AID 463173); settings: S. aureus RN4220 wild type/DeltatarO growth, OD600, 18 h, hits give low values, screened at 18.75 µg/mL (by protocol)

For Cc1ccc2nc(-c3ccc(NC(=O)COc4ccccc4C(C)(C)C)cc3)sc2c1, which survival is on record?
Its survival is 114% (inactive).

For COc1ccc(CCNc2nc(-c3ccccc3OC)cc(C(F)(F)F)n2)cc1OC, which survival is on record?
Its survival is -8% (active).

Which survival does the source give for Cc1c(NC(=O)Nc2ccccc2C(F)(F)F)c(=O)n(-c2ccccc2)n1C here?
The survival was 92% (inactive).

How did the survival turn out when Cc1oc2ncn(C)c(=O)c2c1C(=O)N1CCN(c2ccc(Cl)cc2)CC1 was run?
The survival was 61% (inactive).

For CCSc1ccccc1C(=O)N1CCN(c2nc3ccccc3s2)CC1, which survival is on record?
The survival was 92% (inactive).

Which survival does the source give for CCc1oc(C(=O)O)cc1CN here?
Its survival is 97% (inactive).

With COC(=O)c1cc(NC(=O)Cn2nc(-c3ccc(C)c(C)c3)ccc2=O)cc(C(=O)OC)c1 as the compound, how does the survival read?
The survival was 65% (inactive).

For CCn1cc(C(=O)Nc2ccc(C(C)C)cc2)c2cc(OC)c(OC)cc2c1=O, which survival is on record?
Its survival is 63% (inactive).

Brc1ccc(-c2cn3cc(Cc4ccccc4)sc3n2)cc1 was tested. Which survival did it give?
The survival was 64% (inactive).

For CCOc1ccc(NC(=O)C2CCN(C(=O)N3CC(C)Oc4ccc(Cl)cc43)CC2)cc1 (stereo not drawn), which survival is on record?
The survival was 100% (inactive).

For CCOc1ccc(CCNC(=O)c2cn(C)c3ccc(S(=O)(=O)N4CCCCCC4)cc3c2=O)cc1OCC, which survival is on record?
The survival was 61% (inactive).

For Cc1cc(S(=O)(=O)NCC(c2ccco2)S(=O)(=O)c2cccs2)ccc1F (stereo not drawn), which survival is on record?
Its survival is 101% (inactive).

With CCOC(=O)c1c(C)oc2nc(C)nc(NCc3cccc(OC)c3)c12 as the compound, how does the survival read?
The survival was 72% (inactive).

With COc1ccc(-c2noc(N(c3nc(-c4ccc(OC)c(OC)c4)no3)c3ccccc3OC)n2)cc1OC as the compound, how does the survival read?
Its survival is 115% (inactive).

For Cc1ccc(Cl)cc1N1CCN(C(=O)c2ccc(NC(=O)c3nsc4ccccc34)cc2)CC1, which survival is on record?
Its survival is 6% (active).

With CCOc1ccc(N2CC(c3nc4ccccc4n3CCCOc3ccccc3)CC2=O)cc1 (stereo not drawn) as the compound, how does the survival read?
Its survival is 51% (inactive).

Which survival does the source give for Cc1c(Cl)cccc1Nc1nn2c(=O)c3ccc(C(=O)N(C)Cc4ccccc4)cc3nc2s1 here?
Its survival is 81% (inactive).

How did the survival turn out when COc1ccc2c(c1)c1c(c(=O)n(CCc3ccccc3)c(=O)n1Cc1cccc(Cl)c1)n2C was run?
The survival was 76% (inactive).

For CCOC(=O)c1sc(NC(=O)c2cc(CC)on2)c(C(=O)OCC)c1C, which survival is on record?
Its survival is 54% (inactive).

How did the survival turn out when Cn1cc(CN(C(=O)Nc2ccccc2)C2CCCCC2)c2ccccc21 was run?
The survival was -14% (active).

CCc1c(CN2CCN(c3ccccc3F)CC2)csc1C was tested. Which survival did it give?
Its survival is 32% (active).

Which survival does the source give for COc1cccc(NC(=O)c2oc3ccccc3c2NC(=O)C2CCCCC2)c1 here?
The survival was 66% (inactive).

Which survival does the source give for CCn1cc2nc(SCc3cccc(F)c3)n(CCc3ccccc3)c(=O)c2n1 here?
The survival was 71% (inactive).
